The whole screen tested about 300,000 compounds, of which about 3,200 (1.1%) were called active. For the sample, actives were picked, then their nearest neighbours and some compounds at random. A number with no mark means an inactive call.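 How the source made its calls: active means inhibition above the campaign mean inhibition plus 3 SD (cut at about 35% in these data); inactive means the rest.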

In general, inhibition refers to the drop in the measured response relative to a control, in per cent.

For the experiment, the target named is Glutathione S-transferase omega-1 (Homo sapiens) (UniProt P78417). Description: inhibitors of recombinant GSTO1, primary screen, counter-screen for RBBP9 inhibitor project, biochemical, fluorescence polarization (AID 1974).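 Further: 0% = GSTO1-1 with DMSO and 100% = wells lacking GSTO1-1 enzyme.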 The note with it: recombinant GSTO1, activity-based probe fluorescence polarization; at 5.96 µM; stronger effect = higher value. Background: A counterscreen serves to expose hits that act by an unwanted route or on another target.
Sequence of Glutathione S-transferase omega-1 (Homo sapiens) (P78417 whole entry, looked up): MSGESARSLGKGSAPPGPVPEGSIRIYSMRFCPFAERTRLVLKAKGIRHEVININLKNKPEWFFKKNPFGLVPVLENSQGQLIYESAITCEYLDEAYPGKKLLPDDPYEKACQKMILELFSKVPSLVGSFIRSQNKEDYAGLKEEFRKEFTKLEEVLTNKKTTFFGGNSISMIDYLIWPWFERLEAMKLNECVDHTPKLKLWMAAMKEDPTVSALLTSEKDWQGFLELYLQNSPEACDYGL
In the case of `OCCn1c(-c2ccccc2)csc1=Nc1ccccc1`, the inhibition is -1.25%.

Regarding `CCOC(=O)/C=C/c1ccc(C(F)(F)F)cc1S(=O)(=O)NC(C)(C)C`, the inhibition was -1.78%.

For `COc1ccccc1CCCNC(=O)C1CCC(=O)N(CCN2CCOCC2)C1` (centres undefined), the inhibition was 63.1% (active).

On to `COc1ccc(N2CCN(S(=O)(=O)c3cc4c5c(c3)C(C)C(=O)N5CCC4)CC2)cc1` (centres undefined), for which the inhibition is 8.18%.

As for `CCOC(=O)N1CCN(C(=O)COc2ccc3oc4c(c3c2)CCCC4)CC1`, the inhibition was -0.52%.

In the case of `C=CCNC(=O)c1cc(-c2ccccc2O)on1`, the inhibition is 3.47%.

For `C#CCOCCOCCOCCNc1nc(N2CCN(C(=O)CCCCCCCCCCNC(=O)[C@H](CCCCN)n3cc(C)nn3)CC2)nc(N2CCN(C(=O)CCCCCCCCCCNC(=O)[C@H](CO)n3cc(CCCSC)nn3)CC2)n1`, the inhibition was 4.17%.

As for `Cc1ccccc1NCC(=O)N/N=C\c1ccc([N+](=O)[O-])s1`, the inhibition is 15.2%.

With `Cc1nn(C)c(C)c1NS(=O)(=O)c1ccc(OC(F)(F)F)cc1`, the inhibition is 5.1%.

Regarding `CCC(C)Cn1c(O)cc2nn(-c3nc4ccccc4s3)c(=O)c-2c1C` (centres undefined), the inhibition is 36% (active).

Turning to `COc1ccc(-c2cnc(SCCNC(=O)c3ccc4c(c3)OCO4)[nH]2)cc1`, the inhibition is -3.18%.

Turning to `CCCN1CC=C2C(C#N)=C(N)C(C#N)(C#N)C(c3cc(OC)ccc3OC)C2C1` (centres undefined), the inhibition is 3.38%.

In the case of `COc1ccc2c(c1)OC(O)(C(F)(F)C(F)F)CC2=O` (centres undefined), the inhibition is 42% (active).

For the compound `CCOc1ccc(CCNC(=O)COC(=O)c2ccc(F)c(S(=O)(=O)N3CCOCC3)c2)cc1OCC`, the inhibition is 11.6%.

As for `O=C(CSc1cccc2cccnc12)N/N=C/c1cccnc1`, the inhibition is 36.6% (active).

As for `CC1(c2nnc(-c3ccncc3)o2)CC(c2cccnc2)=NO1` (centres undefined), the inhibition is 7.77%.

For `COc1cccc(NC(=O)CSc2nnc(-c3cccnc3)o2)c1`, the inhibition is -6.7%.

Take `O=c1c2ccccc2ncn1/N=C/c1ccccc1`: the inhibition is -0.07%.

As for `O=c1[nH]c(SCc2ccccc2)nnc1-c1ccccc1`, the inhibition is -7.41%.

Consider `COc1ccc(CNC(=O)C2(CC3CC(c4ccccc4)=NO3)CCN(C(=O)c3cccc(O)c3)CC2)cc1` (centres undefined), for which the inhibition is -2.65%.

For the compound `COC(=O)CCCC1=CC2=CC(=O)C(C)(OC(=O)c3cccs3)C(=O)C2=CN1CC1CC1` (centres undefined), the inhibition was 43.3% (active).

As to `CCC(C)N(C(=O)COC(=O)c1nc(Cl)ccc1Cl)C1CCS(=O)(=O)C1` (centres undefined), the inhibition is -3.44%.

As for `CSc1nc2ccccc2c(=O)n1Cc1ccc(F)cc1`, the inhibition is -7.17%.

With `CC(=O)c1c(C)[nH]c(C(=O)N2CCN(S(=O)(=O)c3ccc(F)c(F)c3)CC2)c1C`, the inhibition was 16.8%.

In the case of `CC(Sc1nn(-c2ccc(Cl)cc2)c(=S)s1)C(=O)NCC1CCCO1` (centres undefined), the inhibition was -4.24%.

Consider `COc1ccc(OCCCC(=O)OC(C)C(=O)Nc2ccccc2[N+](=O)[O-])cc1` (centres undefined), for which the inhibition was -0.91%.

As for `O=C(CCN1C(=O)c2ccccc2C1=O)NCCN1CCOCC1`, the inhibition was 6.46%.

Take `C=CCNC(=O)c1ccccc1SCc1c(C)noc1C`: the inhibition is 55.2% (active).

In the case of `Cc1cc(N2CCN(S(=O)(=O)c3ccc(C)c(C)c3)CC2)c2ccccc2n1`, the inhibition was -2.63%.

As for `CC(Oc1cccc(Cl)c1)C(=O)Nc1ccc(S(=O)(=O)Nc2ncccn2)cc1` (centres undefined), the inhibition is -7.06%.

Regarding `COc1ccc(CNC(=O)[C@@H]2CC=C[C@@H]3CCN(C4CC4)C(=O)[C@@H]32)cc1`, the inhibition is -0.21%.

Regarding `CC(C)CC[n+]1ccn(C2=C([O-])c3ccccc3C(=O)/C2=N\S(=O)(=O)c2ccccc2)c1`, the inhibition was 70.8% (active).

Consider `CCOC(=O)c1cnc2nc(SCc3ccccc3Cl)[nH]n2c1=O`, for which the inhibition was -25.6%.

Turning to `C#CCOCCOCCOCCNc1nc(N2CCN(C(=O)CCCCCCCCCCNC(=O)[C@H]([C@@H](C)CC)n3cc(CCCCN=C(N)N)nn3)CC2)nc(N2CCN(C(=O)CCCCCCCCCCNC(=O)[C@H](CO)n3cc(CCCSC)nn3)CC2)n1`, the inhibition is 0.8%.

Consider `O=C(CCCn1c(SCC(=O)c2ccccc2)nc2ccccc2c1=O)NCC1CCCO1` (centres undefined), for which the inhibition was -0.93%.

Consider `COc1ccc(CC2c3cc(OC)c(OC)cc3CC[N+]2(C)CCC(=O)OCCCCCOC(=O)CC[N+]2(C)CCc3cc(OC)c(OC)cc3C2Cc2ccc(OC)c(OC)c2)cc1OC` (centres undefined), for which the inhibition is 11.1%.

On to `O=S(=O)(NCCS(=O)(=O)N1CCN(c2ccccc2)CC1)c1ccc(F)cc1`, for which the inhibition is -12.9%.

As for `CCCCn1c(N)c(N(CC(C)C)C(=O)CN(C)S(=O)(=O)c2ccc(F)cc2)c(=O)[nH]c1=O`, the inhibition is 16.4%.

Consider `CC(=O)CC[C@@H](C)O[C@@H]1OC(C)[C@H](O)CC1O` (some centres undefined), for which the inhibition is -1.35%.

In the case of `COc1ccc(NC(=O)CSc2nc(C)cs2)cc1`, the inhibition is 4.13%.

On to `CCOc1ccc(/C=N/NC(=O)CSc2ccccn2)cc1O`, for which the inhibition is 1.26%.

In the case of `O=C(O)c1[nH]c2ccccc2c1C(c1cccc(O)c1)c1c(C(=O)O)[nH]c2ccccc12`, the inhibition is 50.4% (active).

For `Cn1c(-c2ccc(F)cc2)cc2onc(-c3ccccc3Cl)c2c1=O`, the inhibition was 2.68%.

`CCOc1ccc(/C=C/C(=O)N(CC)CC(=O)NCc2cccs2)cc1OC`: the inhibition is 19.7%.

Regarding `Cc1csc(NC(=O)NC2(C(F)(F)F)Oc3ccccc3O2)n1`, the inhibition was 28.1%.

In the case of `COc1ccc(CNC(=O)CNC(=O)c2sc3ccccc3c2Cl)cc1OC`, the inhibition was -3.56%.

In the case of `CCN1CCN(c2ccc(S(=O)(=O)N3CCCCC3)cc2NC(=O)c2cccc(NC(C)=O)c2)CC1`, the inhibition is 0.88%.

As for `CN(C)CCn1c2c(c(SCC(=O)Nc3ccccc3C(F)(F)F)nc1=O)CCCC2`, the inhibition was -0.08%.

On to `O=C(O)c1cccc(NC(=S)N/N=C/c2c[nH]c3ccccc23)c1`, for which the inhibition was 48.7% (active).

Regarding `COc1ccc(N(C(=O)c2cccnc2)S(=O)(=O)c2ccc(OC)c(OC)c2)cc1`, the inhibition was 8.53%.

On to `c1ccc(NCc2cccc3ccccc23)nc1`, for which the inhibition was -6.32%.

With `COc1ccc(NC(=O)CSc2nnc(Cc3ccccc3)c(=O)n2N)cc1`, the inhibition is 36.1% (active).

Turning to `COc1cccc(NC(C)=[N+](C)CCNS(=O)(=O)c2ccc(Cl)cc2)c1`, the inhibition was 8.66%.

As to `Cc1ccc([C@@H]2CC=C(C(=O)O)[C@H](c3cccc(Cl)c3)N2S(=O)(=O)c2ccc(C)cc2)cc1`, the inhibition is -107%.

Take `Cc1ccc(-c2nn(-c3ccc(F)cc3)cc2C(=O)NCC(c2cccs2)N2CCOCC2)cc1` (centres undefined): the inhibition is -3.34%.

Consider `Cc1ccc(S(=O)(=O)Nc2nc3ccccc3nc2N2CCc3ccccc3C2)cc1`, for which the inhibition is 0.1%.

`COc1ccc(NC(=O)CN(C)C(=O)c2cccc(S(=O)(=O)N3CCN(c4ccccc4)CC3)c2)cc1`: the inhibition is 0.96%.

For `CCOC(=O)COc1cc(O)c2c(=O)cc(-c3ccccc3)oc2c1`, the inhibition is 4.45%.

With `CCc1cccc(NC(=O)CCC(=O)O)c1`, the inhibition was 1.54%.

On to `CCOC(=O)c1c(NC(=O)c2ccc(S(=O)(=O)N(C)CC3CCCO3)cc2)sc2c1CC(C)(C)NC2(C)C` (centres undefined), for which the inhibition is 55.4% (active).

Consider `Cc1ccc(S(=O)(=O)N2[C@@H](c3cccc(Cl)c3)C(C(=O)O)=CC[C@H]2c2ccc(Cl)c(Cl)c2)cc1`, for which the inhibition is -207%.

Take `O=C(Cc1cc(=O)[nH][nH]1)N/N=C/c1ccccc1[N+](=O)[O-]`: the inhibition is 49.5% (active).

Consider `COc1cccc(N2CC(NS(=O)(=O)c3cccs3)CC2=O)c1` (centres undefined), for which the inhibition was 7.08%.

As for `CN1c2ccc(C=O)c3c(C=O)ccc(c23)N(C)C1(C)C`, the inhibition is 72.9% (active).

In the case of `O=C(CN1CCC(NC(=O)Nc2ccccc2)CC1)Nc1cccc([N+](=O)[O-])c1`, the inhibition was 5.63%.

Take `CCN(CC(=O)Nc1ccccc1C(F)(F)F)C(=O)CSCc1c(C)noc1C`: the inhibition is -6.06%.

With `OCC[C@H]1C[C@H](O)[C@@H](O)[C@]2(CCc3ccccc3O2)O1`, the inhibition was 3.69%.

For `Cc1cc(C)cc(NC(=O)NCc2ccccn2)c1`, the inhibition was 0.33%.

Regarding `COc1ccc(C(CNC(=O)c2cccc(S(=O)(=O)Nc3ccccc3Cl)c2)N2CCOCC2)cc1` (centres undefined), the inhibition is -26.9%.

On to `CC(CCN1CCN=C1N(C)C)c1ccccc1` (centres undefined), for which the inhibition was 4.27%.

In the case of `Fc1cccc(Cl)c1CSc1ccc(-c2ccco2)nn1`, the inhibition was 3.45%.

On to `CC(=O)c1c(-c2ccccc2)c2ccccc2[nH]c1=O`, for which the inhibition is -2.94%.

In the case of `CCCOc1ccc(/C=N/NC(=O)C2CC2)c(OCCC)c1`, the inhibition is 5.8%.

As for `O=C(c1cc(-c2ccc(Cl)s2)nc2ccccc12)N1CCOCC1`, the inhibition was -12.9%.

Turning to `COc1ccc(NC(=O)CCC(=O)N2CCN(S(=O)(=O)c3ccc(C)cc3)CC2)c(OC)c1`, the inhibition was -6.89%.

Turning to `O=C1NCCn2nc3ccccc3c21`, the inhibition was 3.49%.

As to `CC(=O)N(C1=C(Cl)C(=O)c2ccccc2C1=O)c1ccc(C(=O)O)cc1`, the inhibition is 79.7% (active).

With `CCN(CCCNC(=O)CCn1c(=O)[nH]c2ccsc2c1=O)c1ccccc1`, the inhibition is 0.71%.

`OCC[C@H]1C[C@H](O)[C@@H](O)[C@]2(CCCCO2)O1`: the inhibition is 3.4%.

With `O=C1C(Cl)=C(N2CCOCC2)C(=O)N1c1ccccc1`, the inhibition was 3.26%.

As to `COc1ccc(NS(=O)(=O)c2ccc(C)c(C(=O)NNC(=O)c3csc(N4CCOCC4)n3)c2)cc1`, the inhibition is -5.75%.

As for `O=C1c2ccccc2C(=O)c2c1cccc2N1CCN(C/C=C/c2ccccc2)CC1`, the inhibition was 1.48%.

Take `Cc1ccc(SCc2cc(=O)[nH]c(N3CCCCC3)n2)cc1`: the inhibition was -1.38%.

Turning to `COC(=O)c1cc(CNC(=O)CC(C)c2ccccc2)ccc1OC` (centres undefined), the inhibition was 3.39%.

In the case of `Oc1ccc(CNc2ccccc2O)cc1`, the inhibition was 41.7% (active).

As for `O=C(NCc1ccccn1)c1ccc2nc(-c3ccco3)c(-c3ccco3)nc2c1`, the inhibition was 82.7% (active).

Consider `O=C(Cn1c(-c2ccccn2)nc2ccccc21)NCCN1CCOCC1`, for which the inhibition was 98.3% (active).

As to `COc1ccc(S(=O)(=O)N2CCOCC2)cc1NC(=O)COc1ccccc1`, the inhibition was 13.6%.

Regarding `O=C(NCCSc1ncc(-c2ccccc2)[nH]1)c1ccco1`, the inhibition is 5.65%.

Values taken from PubChem BioAssay AID1974 (The Scripps Research Institute Molecular Screening Center, 2009).
